Bioassay records (PubChem)
MARV entry inh: Marburg virus entry inhibition; Marburg virus pseudotyped entry inhibition, cell reporter; Potency, µM (top dose mostly 37.8 µM), inactives show at the highest dose activity change, negative = inhibition, actives largely listed as inhibitors; hit rate 1.8% among 300,000; AID 540276; calls by dose curve; tested in HEK293 cells; also: potency is read from the fitted curve at half-maximal effect
HCMV inh: blocks human cytomegalovirus replication; AID 1259415; HFF cells, HCMV-luciferase reporter, 72 h; active compounds read low; hit rate 4.5% among 410,000; activity change, negative = inhibition, % at 57.5 µM; in the data active = activity change below about -60%; inconclusive = no clear call, values can overlap the other calls; inactive = above about -39%
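Human foreskin fibroblasts infected with luciferase-reporter HCMV at MOI 1 PFU/cell, compounds at two doses. Luciferase measured 72 h post infection; normalized to buffer-only basal and Salinomycin (10uM) controls.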
Giardia FBPA inh: Giardia lamblia aldolase inhibition; A8B2U2; purified Giardia FBPA; Potency, µM (top dose mostly 59.6 µM), inactives show at the top dose activity, negative = inhibition, actives largely listed as inhibitors; hit rate 0.71% among 290,000; AID 2451; also: potency is read from the fitted curve at half-maximal effect; nearly all actives have a fitted effect of over 55% in size
Target sequence (A8B2U2 whole entry, looked up): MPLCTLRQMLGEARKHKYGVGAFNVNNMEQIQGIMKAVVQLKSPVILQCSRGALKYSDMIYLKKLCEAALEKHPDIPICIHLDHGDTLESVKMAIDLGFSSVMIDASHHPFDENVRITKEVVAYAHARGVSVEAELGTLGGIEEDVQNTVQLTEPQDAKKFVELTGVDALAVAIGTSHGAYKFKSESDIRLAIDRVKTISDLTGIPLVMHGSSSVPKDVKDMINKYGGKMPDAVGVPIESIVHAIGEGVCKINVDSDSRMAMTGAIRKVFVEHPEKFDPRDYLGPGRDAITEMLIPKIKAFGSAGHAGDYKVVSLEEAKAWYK
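40 nM FBPA preincubated 10 min at RT with compound (up to 57.5 uM final), then substrate plus GAPDH/TPI/NAD/arsenate coupling and diaphorase/resazurin added. Fluorescence read after 20 min at RT, 525/598 nm.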
FMDV antiviral: blocks foot and mouth disease virus | hit rate 1.2% among 410,000 | FMDV antiviral cell-based qHTS | Potency, µM (top dose mostly 57.9 µM), without a hit: at the highest dose activity change, negative = inhibition, hits mostly inhibitors; calls by dose curve; tested in HEK293T cells; also: read-out not given here; potency is read from the fitted curve at half-maximal effect; nearly all actives have a fitted effect of over 45% in size
LASV entry inh: Lassa virus entry inhibition; Potency, µM (series often up to 37.9 µM), for the others: at the highest dose activity change, negative = inhibition, most hits filed as inhibitors; Lassa virus pseudotype entry inhibition, cell reporter; hit rate 1.2% among 300,000; calls by dose curve; tested in HEK293 cells; also: potency is read from the fitted curve at half-maximal effect; nearly all actives have a fitted effect of over 50% in size
HCV inhibitor: HCV inhibition; hit rate 3.4% among 340,000; AID 651820; Potency, µM (doses to about 41.8 µM), inactives show at the top dose activity change, negative = inhibition, most hits filed as inhibitors; Huh7.5.1 HCVcc-Cre infection, luciferase reporter, 44 h; also: potency is read from the fitted curve at half-maximal effect
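Whole-lifecycle infectious HCVcc-Cre system; cells 1,000/well, compound then virus (~0.5 moi) added 4 h after plating, 44 h culture. Luciferase read 15 sec following 15 min substrate incubation, room temp.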
The depositor's hits bear a star; ? = inconclusive; · = no result given; ! = not confirmed by another sample; [ ] = dose if it differs, or a comment. Hits are enriched below; roughly 8.3% of the tested compounds scored in any of these assays. Unless noted, calls follow the shape of the dose curve; as a rule, active = well fitted curve in the direction sought with a large enough effect; inconclusive = small, poorly fitted or top-dose-only effect, or another doubt; inactive = no such curve, though single readings can be large; an effect the other way counts as inactive or inconclusive. % is scaled to controls: 0 for no effect and ±100 for the full control effect.

SMILES	MARV entry inh	HCMV inh	Giardia FBPA inh	FMDV antiviral	LASV entry inh	HCV inhibitor
Nc1ncnc2c1ncn2C1O[C@H](CO)[C@@H](O)[C@@H]1O (some centres undefined)	·	35	·	0%	·	-27%
CS(=O)(=O)N(Cc1ccccc1)c1ccc(C(=O)Nc2ccc(C(N)=O)cc2)cc1	·	-11	0%	-5%	·	17%
CC(C)CC(=O)Nc1nc(-c2ccc(S(=O)(=O)N3CCOCC3)cc2)cs1	-10%	-39	5%	22µM*	?	?
Cc1ccc(Nc2c3c(nc4ccccc24)CCC3)cc1F	?	?	·	?	-32%[46.1 µM]	·
COc1ccc(NS(=O)(=O)c2ccc(N3CCCC3)c(NC(=S)Nc3ccc(SC(F)F)cc3)c2)cc1	?	-28	-6%	-14%	?	22µM*
COc1cccc(/C=N/Nc2nc(Nc3ccc([N+](=O)[O-])cc3)nc(N3CCCC3)n2)c1O	2µM*	?	-16%	-7%	?	?
CC(=O)OCC1OC(C#CC(C)(C)C)C=CC1OC(C)=O (centres undefined)	·	·	-1%[12.9 µM]	·	·	·
CC(C)C[C@H]1COc2cc(F)ccc2S(=O)(=O)N1	·	·	·	·	-2%[46.1 µM]	·
COC(=O)[C@H](CCSC)NC(=O)Cn1cc(C)c(=O)[nH]c1=O	·	-19	·	-11%	·	0.5µM*
O=C(c1ccc([N+](=O)[O-])o1)N1CCN(c2nc3c(F)cc(F)cc3s2)CC1	?	2	·	0%	3%	0.56µM*
O=C(Nc1ccc(N2CCOCC2)cc1)c1ccc([N+](=O)[O-])o1	?	-103*	3%	27%	-28%[46.1 µM]	?
CCCN(CCC)CCCNC(=O)c1cc2c(=O)oc3ccc(C)cc3c2s1	-19%[46.1 µM]	9	·	-12%	?	·
CC(=O)c1cccc(NC(=O)COC(=O)c2ccc(S(C)(=O)=O)c([N+](=O)[O-])c2)c1	·	-24	0%	?	·	5µM*
COc1ccc(CCNC(=O)c2ccc(CNS(=O)(=O)c3cccc(Cl)c3)cc2)cc1OC	?	-7	-1%	?	?	7.9µM*
CCS(=O)(=O)c1ncc(Cl)c(C(=O)NCc2ccccc2)n1	?	-100*	·	?	?	·
O=C(COc1ccccc1[N+](=O)[O-])OCC(=O)N1CCC(Cc2ccccc2)CC1	?	33	7%	-13%	13%	23%
COc1cc(-c2ccc(Cl)cn2)cc2c1OCCN(C(=O)c1ccccc1-n1cccn1)C2	·	·	·	-9%	·	·
O=C(NCCc1ccccc1)c1cc2ccccc2oc1=O	·	-103*	-6%	12%	·	0%
CC(=O)OC1CC2C(C)(C)C=CC(=O)[C@@]2(C)C2CC[C@@]3(C)C(c4ccoc4)OC(=O)C4OC43[C@]12C (some centres undefined)	·	·	6%	8%	·	·
Cc1ccc(Cn2nc(C)c(C(=O)NCC(c3cccs3)N3CCOCC3)c2Cl)cc1 (centres undefined)	-13%	?	·	?	13µM*	4%
COc1ccc(F)c(CN(C)CC2CCCN(CCc3ccc(F)cc3)C2)c1 (centres undefined)	11µM*	-15	5%	-16%	?	?
NC(C(=O)O)c1cccc(O)c1 (centres undefined)	·	·	·	-15%	·	·
CC(C)OC(=O)c1cn(Cc2c(F)cccc2F)c2sc(-c3ccc(NC(=O)C(C)C)cc3)c(CN(C)Cc3ccccc3)c2c1=O	·	·	1%	-27%	·	·
Cc1nn(C)c2c1c(C(F)(F)F)cc(=O)n2CC(=O)N1CCC(C)CC1	·	-2	·	-9%	19%[46.1 µM]	·
COC(=O)CC=C[C@H](C)[C@@H](OCc1ccccc1Br)C(C)C	14%[14.2 µM]	·	·	·	?	·
O=C(c1ccc2c(c1)OCO2)N1CCCCC1	·	·	1%	-1%	·	·
Cc1cc(C)n(-c2nc(Nc3ccccc3C(F)(F)F)nc(-n3nc(C)cc3C)n2)n1	10µM*	-98*	9%	?	?	5.6µM*
COCCNC(=O)CSc1nc2cc3c(cc2c(=O)n1CCCCCC(=O)NCCc1ccc(OC)c(OC)c1)OCO3	·	8	·	-6%	9%[46.1 µM]	·
COc1ccc(CNc2nc3ccccc3n2Cc2ccc(Cl)cc2)cc1OC	11µM*	-33	-19%	-11%	?	?
COc1ccc(NC(=O)COC(=O)c2cccn2C)cc1S(=O)(=O)N1CCCCC1	?	-69*	·	-18%	9%[46.1 µM]	?
